From PubChem
LGR2 antag: inhibitors of bursicon-induced Drosophila LGR2 receptor cAMP signaling; 380,000 compounds, 0.35% hits; HEK293 LGR2, CRE-luciferase, bursicon-stimulated, 4 h; inhibition, % at 9.99 µM; AID 720647;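 active = drop in luminescence signal, shown as inhibition above about 50% in the replicate tests, limit read from the data, passing the limit was not always enough; inconclusive = probably only some replicates passing the limit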;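 note: agonist challenge used bursicon conditioned medium at about half maximal strength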
TROY NFkB inh: TROY signaling inhibition. Q293 LMP1-TROYcd NF-kB luciferase reporter, 4 h. inhibition, % at 10 µM. 360,000 compounds, 0.98% hits. AID 1347056;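 active = compounds whose plate-normalised and pattern-corrected inhibition of the luciferase reporter signal at the single screening dose is 50% or more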
TWEAK Fn14 block: inhibitors of TWEAK-Fn14 interaction signaling; TWEAK-stimulated Fn14 reporter cells, luciferase luminescence, 8 h; inhibition, % at 10 µM; 360,000 compounds, 2% hits; in the data active = inhibition above about 50%
HSP90 refold inh: blocks HSP90-mediated luciferase refolding in reticulocyte lysate; AID 1789; inhibition, % at 5.6 µM; 290,000 compounds, 0.91% hits; Rabbit reticulocyte lysate, luciferase refolding luminescence, 3 h;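 active = inhibition above the screen-wide mean plus 3 SD, computed separately per campaign, cut at about 16% in these data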;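 note: 0% = DMSO wells and 100% = 60 µM geldanamycin wells; inhibitors lower the luminescence because luciferase stays unfolded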
The depositor's hits bear a star; u = inconclusive; x = no result given. Hits are enriched below; roughly 2.2% of the tested compounds scored in any of these assays.

SMILES | LGR2 antag | TROY NFkB inh | TWEAK Fn14 block | HSP90 refold inh
Cc1c(NC(=O)c2cc3c(s2)-c2ccccc2OC3)cccc1[N+](=O)[O-] | -0.4 | 44.1 | 62.0* | -0.8
COc1ccc(-c2cc(-c3ccccc3)no2)cc1 | 77.6* | 18.4 | 69.1* | x
C[C@@H]1CN([C@@H](C)CO)C(=O)c2cc(NS(C)(=O)=O)ccc2O[C@@H](C)CCCCO[C@@H]1CN(C)S(=O)(=O)c1ccccc1 | 37.8 | x | x | x
Cc1ccc(/C=N\NC(=O)c2csnn2)cc1 | x | 8.9 | 50.4* | 2.8
O=C(Cn1ncc(N2CCOCC2)c(Cl)c1=O)c1ccc(Cl)cc1 | 2.7 | -23.3 | -8.6 | -0.6
C[C@@H]1CCCCO[C@H](CN(C)C(=O)Nc2cccc3ccccc23)[C@H](C)CN([C@@H](C)CO)C(=O)c2cc(NC(=O)Nc3ccc(F)cc3)ccc2O1 | 0.9 | x | x | x
NC(=S)Cc1nc2n(n1)Cc1ccccc1-2 | 1.6 | -3.3 | 20.8 | 3.4
CC(=O)Nc1ccc(Oc2sc(C(=O)c3ccccc3)c(N)c2C#N)cc1 | x | 24.1 | 52.7* | 1.7
COc1ccc(C(=O)Nc2cccc(-c3nnc(-c4ccco4)o3)c2)cc1 | x | 22.9 | 56.9* | 1.8
COc1ccc(-c2cc(C(F)(F)F)nc(S(C)(=O)=O)n2)cc1 | x | 47.2 | 53.4* | 7.4
O=C(NCC[C@H]1CC[C@H](NC(=O)C2CCCC2)[C@H](CO)O1)c1ccc(F)cc1 | -26.2 | x | x | x
c1csc(-c2nnc(-c3ccc(N4CCOCC4)cc3)o2)c1 | x | -3.4 | 58.7* | 4.6
COc1ccc(-c2coc3c(C(=O)NCc4ccc(OC)c(OC)c4)cccc23)c(C)c1 | 7.4 | 44.0 | 63.2* | x
Cc1cccc(/C=N/NC(=O)c2cc(Br)ccc2OCc2ccccc2)n1 | 0.3 | 13.4 | -11.2 | 2.2
Cc1cccc(N2CCN(C(=O)C3CCN(S(=O)(=O)c4cccc5nsnc45)CC3)CC2C)c1 (stereo not drawn) | x | 9.8 | 56.2* | -1.9
COC(=O)C[C@@H]1CC[C@@H]2[C@@H](COc3ccc(NC(=O)c4ccc(F)c(F)c4)cc3C(=O)N2C)O1 | 6.2 | x | x | x
Cc1ccc(NC(CC(=O)c2ccccc2)C(=O)O)cc1Cl (stereo not drawn) | -66.1 | 19.3 | 29.1 | 5.5
Cc1cc(C)c2c(N)c(C(=O)NN3CC(=O)N(c4ccccc4F)CC3=O)sc2n1 | -14.9 | -3.5 | 103.2* | 1.4
COc1ccc(S(=O)(=O)N(C)C[C@@H]2OCCCC[C@@H](C)Oc3ccc(NC(=O)Nc4c(C)noc4C)cc3C(=O)N([C@H](C)CO)C[C@H]2C)cc1 | -11.6 | x | x | x
Fc1cccc2sc(Nc3nnc(-c4ccccc4)o3)nc12 | x | -47.2 | 103.2* | -1.4
O=C1C(Cl)=C(Nc2ccc(O)cc2)C(=O)c2ccccc21 | 37.2 | 64.2* | 8.7 | 6.4
CC(C)NC(=O)N(C)C[C@H]1OCCCC[C@@H](C)Oc2ccc(NC(=O)Nc3ccc(F)cc3)cc2C(=O)N([C@@H](C)CO)C[C@H]1C | 8.0 | x | x | x
COc1ccccc1C(=O)NCCn1cc(SCC(=O)Nc2cc(C)on2)c2ccccc21 | 23.3 | 5.6 | 3.9 | 4.9
COc1ccc(-c2coc3c(C(=O)Nc4ccc(OC)nc4)cccc23)c(C)c1 | -10.1 | 24.7 | 45.4 | x
COc1cccc(N/C=C/C(=O)c2ccc(Br)cc2)c1 | x | -45.9 | 31.0 | -1.8
SMILES | LGR2 antag | TROY NFkB inh | TWEAK Fn14 block | HSP90 refold inh
COc1ccc(-c2cn[nH]c2-c2ccc(OCc3ccc([N+](=O)[O-])cc3)cc2O)cc1 | 42.1 | 37.7 | 77.5* | 2.9
Cc1ccc(S(=O)(=O)Nc2ccc(Cl)cc2)cc1NC(=O)c1cc2c(s1)CCCC2 | -1.0 | 61.8* | 72.4* | -2.9
Cc1ccc(CONC(=O)c2ccccc2)cc1 | -24.9 | -48.4 | 10.4 | 14.5
COc1ccc(C#Cc2cnc3c(c2)C(=O)N([C@@H](C)CO)C[C@@H](C)[C@H](CN(C)C(=O)Nc2cccc(OC)c2)O3)cc1 | 4.3 | x | x | x
COc1ccc(CN(C(=O)CSc2nnc(-c3c[nH]c4ccccc34)o2)c2ccc(F)cc2)cc1OC | x | 38.4 | 72.0* | 0.8
Cc1ccc(NC(=O)N2CCc3ccccc32)cc1 | x | -16.5 | 65.3* | 16.0
COc1ccc(NC(=O)N(C)C[C@H]2OCCCC[C@@H](C)Oc3ccc(NC(=O)Cc4ccccc4)cc3C(=O)N([C@@H](C)CO)C[C@@H]2C)cc1 | 5.8 | x | x | x
Cc1ccnc(NC(c2ccccn2)c2c(C)[nH]c3ccccc23)c1 (stereo not drawn) | -40.2 | -24.8 | -5.1 | -0.4
O=C(NC1CCCCC1)c1n[nH]c2c1CCCCC2 | 91.1* | 83.3* | 99.1* | x
COc1ccc(-c2csc(NC(=O)C3CCN(c4ncnc5sc(C)c(C)c45)CC3)n2)cc1OC | 9.5 | 69.8* | 102.2* | x
O=C(NCC[C@@H]1CC[C@@H](NC(=O)C2CCCC2)[C@@H](CO)O1)c1cnccn1 | -3.1 | x | x | x
C[C@H](CO)N1C[C@H](C)[C@@H](CN(C)Cc2ccccc2C(=O)O)Oc2cc(-c3ccc(C(=O)N(C)C)cc3)ccc2S1(=O)=O | 5.7 | x | x | x
COc1ccc(C(=O)NCCSc2ccccc2)cc1 | 26.5 | 13.6 | 60.7* | 13.7
O=C(c1cc2nc(-c3ccco3)cc(C(F)(F)F)n2n1)N1CCN(c2ccccn2)CC1 | x | -1.9 | 50.7* | 1.6
CNC(=O)N(O)C1N(NC(=O)Nc2ccccc2)C(=S)SC1(C)C (stereo not drawn) | 2.4 | -9.8 | 1.3 | -0.3
CCn1cnc2c(Nc3cc(F)cc(F)c3)nc(C#N)nc21 | -37.0 | -53.8 | 2.5 | x
CC(C)(C)S(=O)N1Cc2cc(C(=O)NCCCN3CCOCC3)nc(-c3cccc(-c4cccc(F)c4)c3)c2[C@H]1CCO (stereo partly drawn) | -0.6 | x | x | x
Cc1ccc(NC(=O)C2C3C=CC4(O3)C2C(=O)N(CCN2CCOCC2)C4C(=O)NC2CCCCC2)cc1C (stereo not drawn) | 0.0 | -3.1 | 88.4* | -3.4
O=C(CN1C(=O)c2ccccc2C1=O)c1ccccc1 | x | -8.2 | -1.1 | -1.6
CCCC(=O)Nc1ccc2c(c1)C(=O)N(C)[C@H]1CC[C@H](CC(=O)NCc3ccccc3Cl)O[C@H]1CO2 | 6.0 | x | x | x
COc1ccc(CNC(=S)Nc2ccc(-c3ccccc3)cc2)cc1 | -7.1 | 14.7 | 6.6 | 2.8
O=C(Nc1ccccc1)Nc1nc(-c2ccccc2)cs1 | -42.3 | 21.3 | 28.8 | -0.2
C=C(C)Cn1cnc2cc(C)c(C)cc21 | 3.1 | -4.2 | 86.0* | -3.8
CCCCCc1ccc(OCCC[n+]2ccccc2)c(CCCCC)c1 | 14.5 | 47.1 | 67.1* | 11.8
Cc1ccc(-c2ccc([C@@H]3[C@@H](CO)N4C(=O)CN(C(=O)Nc5cccc(F)c5)C[C@H]34)cc2)cc1 | 18.9 | x | x | x
Cc1ccc(OCC(=O)NCCNC(=O)c2ccco2)cc1C | -2.7 | -4.0 | 52.0* | -2.6
COc1cccc(NC(=O)N2C[C@@H](O)COC[C@H]3O[C@@H](CC(=O)NC4Cc5ccccc5C4)CC[C@@H]32)c1 | -5.8 | x | x | x
Cc1ccccc1CNC(=O)/C=C\C(=O)O | -21.1 | 74.6* | 1.0 | 5.0
O=C(Nc1cccc(Cl)c1)c1ccc(F)c(S(=O)(=O)N2CCN(c3ccccn3)CC2)c1 | 16.0 | 33.0 | 59.4* | 1.6
c1nc(NCC2CCCO2)c2[nH]cnc2n1 (stereo not drawn) | x | 7.7 | 5.8 | 0.6
